Data reported in PubChem BioAssay AID1159580 (chemical genetic matrix, 2015).
Where “and” joins values, the source holds several entries; their conditions need not be identical. Identical values can stand only once. Hit rate of the full screen: of about 5,500 compounds, about 2,000 (36%) were called active. About 18% were inconclusive and are not listed. No stated cut-off is given here; in the data, active means normalized growth mostly below about 0.91 (no sharp cut-off); inconclusive means no clear call, values can overlap the other calls; inactive means mostly above about 0.92. The list shows a part of the results.

Test: chemical genetic growth profiling, strain panel (AID 1159580);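 further: tested at 20 µM; growth read once vehicle control cultures reached saturation at 30 °C; 1 = growth at the plate median or of vehicle wells; lower values mean less growth of the strain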
Conditions: S. cerevisiae deletion strains, growth OD
[1] = locus YGR229C, strain SMI1, hits give low values
[2] = locus YNL322C, strain KRE1, hits give low values

Measured: normalized growth

Fc1ccc(C(OCCCc2cnc[nH]2)c2ccc(F)cc2)cc1
inactive: locus YAL040C, strain CLN3, hits give low values 1.01 | locus YCL061C, strain MRC1 (second series), hits give low values 1 | locus YDR363W, strain ESC2, hits give low values 0.979 | locus YER002W, strain NOP16, hits give low values 1.04 | [1] 1.02 | locus YMR263W, strain SAP30, hits give low values 1.01 | locus YNL175C, strain NOP13, hits give low values 1.01 | locus YNL197C, strain WHI3, hits give low values 1.01 | locus YNL224C, strain SQS1, hits give low values 1.02 | [2] 1.03 | locus YOR083W, strain WHI5 (second series), hits give low values 1.03 | locus YPL241C, strain CIN2, hits give low values 1.01

CN(C)CCOC(c1ccc(Cl)cc1)c1ccccn1 (stereo unspecified)
inactive: locus YAL021C, strain ccr4, hits give low values 1.04 | locus YAL026C, strain drs2, hits give low values 1.05 | locus YAL030W, strain snc1, hits give low values 1.03 | locus YBL061C, strain skt5, hits give low values 1.04 | locus YBR009C, strain hhf1, hits give low values 1.02 | locus YBR021W, strain FUR4, hits give low values 0.966 | locus YBR023C, strain chs3, hits give low values 1.03 | locus YBR171W, strain sec66, hits give low values 1.02 | locus YBR229C, strain ROT2, hits give low values 1 | locus YBR231C, strain swc5, hits give low values 1.01 | locus YBR279W, strain paf1, hits give low values 1.02 | locus YCL011C, strain gbp2, hits give low values 1.01 | locus YCL016C, strain dcc1, hits give low values 1.01 | locus YCL029C, strain bik1, hits give low values 0.999 | locus YCL069W, strain vba3, hits give low values 1.02 | locus YCR088W, strain abp1, hits give low values 1.01 | locus YDL005C, strain med2, hits give low values 1.03 | locus YDL035C, strain GPR1, hits give low values 0.978 | locus YDL040C, strain nat1, hits give low values 1.02 | locus YDL074C, strain BRE1, hits give low values 1.03 | locus YDL101C, strain DUN1, hits give low values 1.04 | locus YDL185W, strain tfp1, hits give low values 1 | locus YDL192W, strain arf1, hits give low values 1.01 | locus YDR001C, strain nth1, hits give low values 1.02 | locus YDR069C, strain doa4, hits give low values 1.03 | locus YDR101C, strain arx1, hits give low values 1.01 | locus YDR137W, strain rgp1, hits give low values 1.01 | locus YDR159W, strain sac3, hits give low values 1.02 | locus YDR162C, strain NBP2, hits give low values 0.975 | locus YDR195W, strain ref2 1.02 | locus YDR297W, strain sur2, hits give low values 1.03 | locus YDR318W, strain mcm21, hits give low values 0.998 | locus YDR334W, strain swr1, hits give low values 1.01 | locus YDR335W, strain msn5, hits give low values 1.03 | locus YDR388W, hits give low values 1.01 | locus YDR392W, strain spt3, hits give low values 1.01 | locus YDR502C, strain sam2, hits give low values 1.03 | locus YEL003W, strain gim4, hits give low values 1.01 | locus YEL037C, strain rad23, hits give low values 1.02 | locus YEL061C, strain CIN8 (second series), hits give low values 1.02 | locus YEL061C, strain CIN8, hits give low values 1.01 | locus YER015W, strain faa2, hits give low values 1.04 | locus YER016W, strain bim1, hits give low values 0.997 | locus YER110C, hits give low values 1.02 | locus YER111C, strain swi4, hits give low values 1.03 | locus YER155C, strain BEM2 (second series), hits give low values 1.02 | locus YER155C, strain BEM2, hits give low values 1.02 | locus YER167W, strain BCK2, hits give low values 0.99 | locus YFR010W, strain ubp6, hits give low values 1.03 | locus YGL078C, strain dbp3, hits give low values 0.998 | locus YGL086W, strain mad1, hits give low values 1.01 | locus YGL167C, strain pmr1, hits give low values 1.01 | locus YGL173C, strain kem1, hits give low values 1.02 | locus YGL227W, strain vid30, hits give low values 1.03 | locus YGL240W, strain doc1, hits give low values 1.04 | locus YGL248W, strain PDE1, hits give low values 1.04 | locus YGL253W, strain hxk2, hits give low values 1.03 | locus YGR078C, strain PAC10, hits give low values 1.02 | locus YGR135W, strain pre9, hits give low values 1 | [1] 0.983 | locus YGR252W, strain gcn5, hits give low values 0.947 | locus YHR013C, strain ard1, hits give low values 1.01 | locus YHR027C, strain rpn1, hits give low values 1.02 | locus YHR030C, strain SLT2, hits give low values 1 and 1.02 | locus YHR079C, strain IRE1 (second series), hits give low values 1.01 | locus YHR079C, strain IRE1, hits give low values 1 | locus YHR094C, strain hxt1, hits give low values 1.01 | locus YHR129C, strain ARP1, hits give low values 1.01 | locus YHR142W, strain chs7, hits give low values 1.02 | locus YHR200W, strain rpn10, hits give low values 1.01 | locus YIL066C, strain RNR3, hits give low values 0.957 | locus YIL073C, strain SPO22, hits give low values 1 | locus YIL125W, strain kgd1, hits give low values 0.995 | locus YIR030C, strain dcg1, hits give low values 1.03 | locus YJL092W, strain hpr5, hits give low values 1.02 | locus YJL095W, strain BCK1 (second series), hits give low values 1.01 | locus YJL095W, strain BCK1, hits give low values 1.07 and 1 | locus YJL115W, strain asf1, hits give low values 1.02 | locus YJL129C, strain trk1, hits give low values 1.05 | locus YJL134W, strain LCB3, hits give low values 1.01 | locus YJL154C, strain vps35, hits give low values 1.02 | locus YJL164C, strain tpk1, hits give low values 1 | locus YJL166W, strain qcr8, hits give low values 1.03 | locus YJL168C, strain set2, hits give low values 1.02 | locus YJL187C, strain SWE1 (second series), hits give low values 1.04 | locus YJL187C, strain SWE1, hits give low values 1.01 | locus YJR043C, strain POL32, hits give low values 0.968 | locus YJR066W, strain TOR1, hits give low values 0.981 | locus YJR075W, strain HOC1, hits give low values 1.03 | locus YKL009W, strain mrt4, hits give low values 1.02 | locus YKL068W, hits give low values 0.997 | locus YKL085W, strain MDH1 (second series), hits give low values 0.989 | locus YKL085W, strain MDH1, hits give low values 0.989 | locus YKL160W, strain elf1, hits give low values 1.02 | locus YKL190W, strain CNB1, hits give low values 1 | locus YKR001C, strain vps1, hits give low values 1 | locus YKR026C, strain gcn3, hits give low values 1.03 | locus YKR091W, strain srl3, hits give low values 1.02 | locus YLL001W, strain dnm1, hits give low values 1.03 | locus YLL026W, hits give low values 1.03 | locus YLL041C, strain sdh2, hits give low values 1.02 | locus YLR027C, strain aat2, hits give low values 1.03 | locus YLR039C, strain RIC1, hits give low values 1.02 | locus YLR058C, strain SHM2, hits give low values 1.01 | locus YLR102C, strain apc9, hits give low values 1.01 | locus YLR113W, strain HOG1, hits give low values 0.987 | locus YLR221C, strain rsa3, hits give low values 1.01 | locus YLR258W, strain gsy2, hits give low values 1.01 | locus YLR262C, strain YPT6 (second series), hits give low values 1.04 | locus YLR262C, strain YPT6, hits give low values 1.05 | locus YLR268W, strain sec22, hits give low values 1 | locus YLR320W, strain mms22, hits give low values 1 | locus YLR330W, strain CHS5, hits give low values 1.01 | locus YLR342W, strain FKS1 (second series), hits give low values 0.95 | locus YLR342W, strain FKS1, hits give low values 1.04 | locus YLR357W, strain rsc2, hits give low values 1.06 | locus YLR370C, strain arc18, hits give low values 1.01 | locus YLR371W, strain rom2, hits give low values 1 | locus YLR384C, strain iki3, hits give low values 1.03 | locus YLR418C, strain cdc73, hits give low values 1.07 | locus YML016C, strain PPZ1, hits give low values 1.01 | locus YML032C, strain rad52, hits give low values 0.998 | locus YML120C, strain ndi1, hits give low values 1.02 | locus YML124C, strain tub3, hits give low values 1 | locus YMR058W, strain fet3, hits give low values 1.03 | locus YMR078C, strain ctf18, hits give low values 1.01 | locus YMR125W, strain sto1, hits give low values 1.01 | locus YMR129W, hits give low values 1.03 | locus YMR205C, strain PFK2, hits give low values 1.03 | locus YMR223W, strain ubp8, hits give low values 0.998 | locus YMR231W, strain pep5, hits give low values 1.03 | locus YMR307W, strain GAS1, hits give low values 0.976 | locus YNL067W, strain RPL9B, hits give low values 1.06 | locus YNL071W, strain lat1, hits give low values 1.01 | locus YNL183C, strain NPR1, hits give low values 0.941 | locus YNL209W, strain ssb2, hits give low values 1.02 | locus YNL233W, strain BNI4, hits give low values 1.04 | locus YNL248C, strain rpa49, hits give low values 1.04 | locus YNL250W, strain rad50, hits give low values 1.02 | locus YNL271C, strain bni1, hits give low values 1.03 | locus YNL298W, strain CLA4, hits give low values 0.994 | locus YNL307C, strain MCK1, hits give low values 1.01 | locus YNL322C, strain KRE1 (second series), hits give low values 1.03 | [2] 1.01 | locus YNR049C, strain mso1, hits give low values 1.02 | locus YNR052C, strain pop2, hits give low values 1.01 | locus YOL012C, strain htz1 0.873 | locus YOL147C, strain pex11, hits give low values 1.01 | locus YOR001W, strain rrp6, hits give low values 1.04 | locus YOR061W, strain CKA2, hits give low values 1.01 | locus YOR069W, strain VPS5, hits give low values 1.01 | locus YOR070C, strain gyp1, hits give low values 1.01 | locus YOR080W, strain dia2, hits give low values 1.02 | locus YOR083W, strain WHI5, hits give low values 1.03 | locus YOR106W, strain vam3, hits give low values 1.03 | locus YOR136W, strain idh2, hits give low values 1.01 | locus YOR144C, strain elg1, hits give low values 1 | locus YOR184W, strain ser1, hits give low values 0.997 | locus YOR231W, strain MKK1, hits give low values 0.996 | locus YOR265W, strain rbl2, hits give low values 1.02 | locus YOR270C, strain vph1, hits give low values 1.05 | locus YOR290C, strain snf2, hits give low values 1 | locus YOR316C, strain cot1, hits give low values 1.01 | locus YPL051W, strain arl3, hits give low values 1.03 | locus YPL055C, strain LGE1, hits give low values 0.976 | locus YPL078C, strain atp4, hits give low values 1.02 | locus YPL106C, strain sse1, hits give low values 0.993 | locus YPL240C, strain hsp82, hits give low values 1.01 | locus YPL256C, strain CLN2, hits give low values 1 | locus YPR119W, strain clb2, hits give low values 1.01 | locus YPR141C, strain kar3, hits give low values 1.01 | locus YPR163C, strain tif3, hits give low values 1 | locus YPR167C, strain met16, hits give low values 1 | strain wtn01, hits give low values 0.995
